Source: PubChem BioAssay (Tox21)
Values without a mark were called inactive. Calls follow the shape of the dose curve; as a rule, active = well fitted activation curve with a large enough effect in the repeat runs; inconclusive = weak or mixed curves; inactive = flat fitted curve, though single readings scatter.

experiment: A CellTox Green Cytotoxicity Assay to monitor cytotoxicity in HEK293 cells - 0 hour (AID 1224869); settings: CellTox Green fluorescence; series mostly up to 76.8 µM; cytotoxicity: at the top concentration; also: nearly all actives have a fitted effect of over 50% in size
Excerpt: National Center for Advancing Translational Sciences [NCATS]
NIH Chemical Genomics Center [NCGC]
U.S. Environmental Protection Agency [EPA]
National Institutes of Environmental Health Sciences [NIEHS]
National Toxicology Program [NTP]
Cell-based models are critical for drug discovery. Determining the natural cytotoxic effects resulting from test compounds is an essential research activity. A CellTox Green Cytotoxicity Assay to monitor cytotoxicity in real time of continues cell culture during 40 hours of the compound treatment was used to screen Tox21 10K library compounds in Hek293 cells. CellTox Green Cytotoxicity Assay is a nonlytic, homogeneous, biofluorescent method to measure cytotoxicity in cell culture after experimental manipulation. The assay system uses a proprietary asymmetric cyanine dye that is excluded from viable cells but preferentially stains the dead cell's DNA. […] Viable cells produce no appreciable increases in fluorescence. Therefore, the fluorescence signal produced by the binding interaction with dead cell DNA is proportional to cytotoxicity.
The mixture of Hek293 cell suspension and reagents were dispensed at 600cells/6 ul/well in 1536-well tissue culture treated black solid bottom plates using a Multidrop dispenser. After the assay plates were incubated at a 37 C/5% CO2 incubator for 5 hours, 23 nL of compounds dissolved in DMSO, positive and negative controls was transferred to the assay plate by a pintool work station. The plates were incubated at 37 C for 40 hours. The fluorescence intensity were measured at 0h, 8h, 16h, 24h, 32h and 40h time points using ViewLux plate reader during compound treatment.
% is scaled to controls: 0 for no effect and ±100 for the full control effect.

Structure (SMILES)	cytotoxicity
COc1cc(S(N)(=O)=O)cc(C(=O)O)c1OC	5.67% [at 35.3 µM]
CCCCC(O)/C=C(C)/C=C/C=C/C(=O)N1CCCC1=O (stereo not given)	-4.08% [at 35.3 µM]
COC(C)(C)CC(C)=O	3.7%
COC(=O)/C=C(\C)CCC=C(C)C	0.943%
CN1CCN(C(=O)C2CCCCC2)CC1	-2.97% [at 35.3 µM]
C[C@@H]1CCC[C@H](C)N1CCCC(O)(c1ccccc1)c1ccccn1 (stereo not given in full)	-4.36% [at 35.3 µM]
CC1(C)CC(N)CC(C)(C)N1	-0.187%
O=C1c2ccccc2C(=O)N1CO	-1.04%
CC(=O)OC/C=C(/C)CCC=C(C)C	1.34%
CC(=O)Oc1ccc(C(C)=O)cc1	-0.322%
CC(O)CCCCn1c(=O)c2c(ncn2C)n(C)c1=O (stereo not given)	-0.0871% [at 35.3 µM]
CC(C)OCCO	-4.84%
Nc1ccc(C(=O)NCC(=O)O)cc1	-1.92% [at 35.3 µM]
CC(C)(C)C(=O)CCc1ccc(Cl)cc1	-3.62%
C=CC(=O)CC	-4.09%
Cc1ccc2ccccc2n1	-3.42%
CCN(CC)CC(=O)Oc1ccc(NC(C)=O)cc1	0.305% [at 35.3 µM]
CCN1CCN(C(=O)N[C@@H](C(=O)N[C@@H]2C(=O)N3[C@@H]2SC(C)(C)[C@H]3C(=O)O)c2ccccc2)C(=O)C1=O	-0.876% [at 35.3 µM]
O=C(O)/C=C(\CC(=O)O)C(=O)O	-1.39% [at 35.3 µM]
NC[C@H]1O[C@H](O[C@H]2[C@H](O)[C@@H](O[C@H]3O[C@H](CO)[C@@H](O)[C@H](N)[C@H]3O)[C@H](N)C[C@@H]2N)[C@H](N)[C@@H](O)[C@@H]1O	-1.07% [at 15.8 µM]

Structure (SMILES)	cytotoxicity
C=CC(C)(CCC=C(C)C)OC(=O)C(C)C (stereo not given)	-6.89%
CC(=O)/C=C/C=C1/C2CCC(C2)C1(C)C (stereo not given)	3.23% [at 35.3 µM]
CN(C)c1ccncc1	1.38%
CN(C)c1cc(NC(=O)CNC(C)(C)C)c(O)c2c1C[C@H]1C[C@H]3[C@H](N(C)C)C(=O)C(C(N)=O)=C(O)[C@@]3(O)C(=O)C1=C2O	5.72% [at 35.3 µM]
CCC(C)c1nccnc1OC (stereo not given)	-2.08%
CCCCOCCCC	12.5%
CC[C@@]1(c2ccccc2)NC(=O)N(C)C1=O	-4.95% [at 35.3 µM]
CC(=O)c1ccc2ccc3ccccc3c2c1	-4.54%
O=C1Nc2ccccc2C1=O	10.4%
CCO[Si](CC(C)C)(OCC)OCC	-4.21%
CCO/C=C1\N=C(c2ccccc2)OC1=O	2.92%
CCCC(=O)C(CC)Sc1ccoc1C (stereo not given)	0.0032%
C=CCn1cc[n+](C)c1	0.27%
Cc1cc(O)c(Cl)cc1C	2.04%
CCOC(=O)c1ccc(N(C)C)cc1	-3.25%
CNC(=O)c1c(I)c(NC(C)=O)c(I)c(C(=O)O)c1I	-9.11% [at 35.3 µM]
O=C(O)CCC(=O)Nc1ccc(S(=O)(=O)Nc2nccs2)cc1	-0.349% [at 35.3 µM]
C=CCN1CCc2nc(N)sc2CC1	2.49% [at 35.3 µM]
CC(=O)SCC(CC(=O)c1ccc(C)cc1)C(=O)O (stereo not given)	-1.56% [at 35.3 µM]
C[C@@H]1NC(=O)[C@@H](N)CNC(=O)[C@H](C2CCNC(N)=N2)NC(=O)/C(=C/NC(N)=O)NC(=O)[C@H](CNC(=O)C[C@@H](N)CCCN)NC1=O (stereo not given in full)	0.414% [at 0.29 µM]
